Compounds with a hit are over-represented: about 1.5% of the library has one in this group of screens.
Six1-Eya2 inh – qHTS Assay for Inhibitors of the Six1/Eya2 Interaction; Homeobox protein SIX1 (Homo sapiens) + Protein phosphatase EYA2 (Homo sapiens), …; AlphaScreen GST-Six1/His-Eya2 binding, biochemical; stronger effect = lower value; activity change, % (no concentration beside the values); 0.56% of 360,000 active; AID 651725, 2012; in the data active = activity change below about -65%; inconclusive = mostly about -30% to -63%
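AlphaScreen with GST-Six1 and His-Eya2 (5X mix: 250 nM and 500 nM), glutathione donor and nickel acceptor beads; buffer 50 mM Tris pH 8.0, 300 mM NaCl, 1 mM TCEP; 1 h at 37 C in the dark.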
Eya2 inh – qHTS Assay for Inhibitors of the Phosphatase Activity of Eya2 | Protein phosphatase EYA2 (Homo sapiens), O00167 | recombinant Eya2, OMFP fluorescence dephosphorylation (OMFP is methylfluorescein phosphate) | Potency, µM (highest dose often 76.9 µM), for the others: at the highest dose activity, negative = inhibition, most hits filed as inhibitors | 0.006% of 330,000 active | AID 488837, 2010; also: potency is read from the fitted curve at half-maximal effect
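Eya2 protein (added as 0.2 uM solution) was preincubated with compound for 10 min at ambient temperature in 50 mM HEPES pH 7.5, 50 mM NaCl, 5 uM MgCl2, 0.05% BSA, 1 mM DTT. OMFP (added at 50 uM) then reacted 10 min; fluorescence read at 485/525 nm.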
GALK inhibitor – qHTS Assay for Inhibitors of Human Galactokinase (GALK); P51570; Purified GALK, Kinase-Glo residual ATP luminescence; Potency, µM (doses to about 57.5 µM), for the others: top-dose activity change, negative = inhibition, usual class: inhibitors; 0.007% of 270,000 active; AID 1868, 2009; also: potency is read from the fitted curve at half-maximal effect
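5 nM enzyme, 35 uM ATP, 100 uM galactose, 20 mM HEPES pH8.0, 5 mM MgCl2; 1 h RT; residual ATP by Kinase-Glo Plus luminescence, qHTS format.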
CtBP-E1A inh – qHTS Assay for Inhibitors of the CtBP/E1A Interaction | AID 651724, 2012 | AlphaScreen GST-E1A/His-CtBP binding, 1536-well; stronger effect = lower value | activity change, % (concentration not given with the values) | 0.49% of 340,000 active; in the data active = activity change below about -65%; inconclusive = mostly about -30% to -63%
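Steps: dispense buffer (Tris pH 8.0, NaCl 300 mM, TCEP 1 mM, BSA, Tween 20); add 5X protein mix (GST-E1A, His-CtBP, 125 nM each); pin 23 nL compound; 2 h at 37 °C, dark; add 5X beads (50 ug/mL); 1 h; read.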
TrxR1 inh – qHTS Assay for Inhibitors of Mammalian Selenoprotein Thioredoxin Reductase 1 (TrxR1): qHTS; recombinant rTrxR1, NADPH fluorescence consumption, selenite substrate; Potency, µM (top dose mostly 114 µM), for the others: at the highest dose activity change, negative = inhibition, hits mostly inhibitors; 1% of 390,000 active; AID 588453, 2011; also: potency is read from the fitted curve at half-maximal effect; nearly all actives have a fitted effect of over 65% in size
Target sequence (O89049 whole entry, looked up): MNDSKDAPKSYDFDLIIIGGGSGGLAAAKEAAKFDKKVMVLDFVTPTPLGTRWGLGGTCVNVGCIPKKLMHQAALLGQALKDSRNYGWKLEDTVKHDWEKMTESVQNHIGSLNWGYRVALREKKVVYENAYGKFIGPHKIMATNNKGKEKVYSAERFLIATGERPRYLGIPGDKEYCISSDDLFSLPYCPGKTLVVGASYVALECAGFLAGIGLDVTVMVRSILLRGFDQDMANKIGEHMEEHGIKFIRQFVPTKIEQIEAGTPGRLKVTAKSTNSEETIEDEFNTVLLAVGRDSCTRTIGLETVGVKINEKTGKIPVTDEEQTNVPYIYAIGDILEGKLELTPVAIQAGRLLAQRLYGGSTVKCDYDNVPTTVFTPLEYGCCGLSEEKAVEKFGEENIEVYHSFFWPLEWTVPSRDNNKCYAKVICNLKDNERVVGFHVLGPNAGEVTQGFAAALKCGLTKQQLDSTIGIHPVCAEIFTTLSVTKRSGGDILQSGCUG
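Rat TrxR1 (90 nM in the dispensed reagent) was pre-reduced with 400 uM NADPH for 5 min at room temperature, then incubated with compound for 15 min. After 400 uM selenite was added, NADPH fluorescence (Ex 340/Em 450 nm) was followed for 8 min.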
TrxR1 substrate – qHTS Assay for Substrates of Mammalian Selenoprotein Thioredoxin Reductase 1 (TrxR1): qHTS; Thioredoxin reductase 1, cytoplasmic (Rattus norvegicus), O89049; purified TrxR1 substrate turnover, NADPH consumption readout; Potency, µM (highest dose often 114 µM), inactives show at the highest dose activity change, negative = substrate turnover; 0.01% of 390,000 active; also: potency is read from the fitted curve at half-maximal effect; nearly all actives have a fitted effect of over 50% in size
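Rat TrxR1, dispensed at 90 nM, was prereduced with 400 uM NADPH (final) for 5 min at ~22 deg C, then incubated with compound 15 min before 400 uM selenite. A first-read NADPH fluorescence drop versus no-compound background flagged substrates.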
The depositor's hits bear a star; ? = inconclusive; . = no result shown; [ ] = another dose, or the depositor's remark. Unless noted, calls follow the shape of the dose curve; as a rule, active = well fitted curve in the direction sought with a large enough effect; inconclusive = small, poorly fitted or top-dose-only effect, or another doubt; inactive = no such curve, though single readings can be large; an effect the other way counts as inactive or inconclusive. % is scaled to controls: 0 for no effect and ±100 for the full control effect.

SMILES	Six1-Eya2 inh	Eya2 inh	GALK inhibitor	CtBP-E1A inh	TrxR1 inh	TrxR1 substrate
CNc1cccccc1=S	-14.0	-4.9%	-0.3%	-2.3	7.94µM*	-1.9%
O=Cc1cccc(OC(=O)/C=C/c2ccco2)c1	-15.4	0.7%	-3.5%	.	31.6µM*	-2.8%
Cc1ccc(N2C(=O)CC(Sc3ccccc3C(=O)O)C2=O)cc1C (stereo not given)	1.4	-0.9%	-0.2%	.	-63.7%	8.8%
COc1ccc(CC(=O)NCc2cccs2)cc1OC	-4.9	-23.5%	0.3%	-2.0	11.6%	-2.0%
COc1ccc(-c2nn(-c3ccccc3)cc2/C=C2/SC(=S)N(CCC(=O)O)C2=O)cc1	-16.1	-11.3%	-0.2%	-8.0	6.8%[57.1 µM]	11.0%[57.1 µM]
Cc1cc(Nc2ccccc2C(=O)O)n(-c2ccc([N+](=O)[O-])cc2)n1	-81.4*	0.8%	-0.5%	.	4.3%	-9.0%
CC(Sc1nnc(NC2CC2)s1)C(=O)Nc1ccc(N2CCOCC2)cc1 (stereo not given)	-1.4	11.5%	.	0.3	9.3%	4.3%
CCc1nc2cccnc2n1-c1ccc(CC(=O)Nc2ccccc2Cl)cc1	.	.	.	.	2.1%	-4.1%
CC(=O)OCC1=C(C(=O)O)N2C(=O)[C@@H](NC(=O)Cc3ccccc3)[C@H]2SC1	1.6	.	.	-18.1	?	4.8%[57.1 µM]
O=C1C(=Cc2cn(-c3ccccc3)nc2-c2ccc(OCc3ccccc3F)cc2)SC(=S)N1CCS(=O)(=O)O	-70.0*	.	.	-14.7	.	.
COc1ccc(-c2csc(C3=C(O)CN(C(C)C)C3=N)n2)cc1OC	?	-8.3%	12.1%	-77.4*	4.1%	-4.0%
Cc1cc(C2C(C#N)=C(N)SC(N)=C2C#N)c(C)s1	-12.7	17.6%	-0.8%	-3.5	31.6µM*	-4.6%
CCOc1ccccc1CNC(=O)c1sc2ncccc2c1-n1cccc1	.	.	.	.	17.5%[57.1 µM]	-1.5%[57.1 µM]
Cc1cc(C)c(C(=O)N2CCCC(CNS(=O)(=O)c3cccs3)C2)o1 (stereo not given)	-8.3	-3.1%	-0.4%	-25.6	4.7%	6.8%
O=C1C(=Cc2cn(-c3ccccc3)nc2-c2ccc(OCc3ccc(Cl)cc3)cc2)SC(=S)N1CCS(=O)(=O)O	-66.6*	.	.	?	.	.
CCCC(=O)NC(c1ccccc1)c1ccc2cccnc2c1O (stereo not given)	-66.3*	10.8%	-0.4%	-91.4*	8.5%	0.7%
O=C(CSc1n[nH]c(-c2ccccn2)n1)Nc1cccc(Cl)c1	-92.5*	-9.7%	-3.5%	-96.8*	15.9%	3.4%
CCn1c(SCC(=O)Nc2cccnc2Cl)nnc1-c1ccccc1	5.6	-6.3%	1.2%	3.0	4.8%	2.9%
C=C(c1nc2ccccc2s1)C1Cc2cccc3c2N(CCC3)C1 (stereo not given)	.	.	.	.	26.6%	-8.4%
CN(O)/C=c1/ccc2c(n1)C(=O)C=CC=2	-92.5*	0.0%	-0.2%	-96.4*	14.3%[57.1 µM]	-12.0%
CCc1ccc(NC(=O)Cn2c(=O)c(-c3ccccc3NC(C)=O)nc3ccccc32)cc1	.	.	.	.	-5.5%	-3.3%
CC(=O)N/N=C/c1c(C)[nH]n(-c2ccccc2)c1=O	-73.3*	3.6%	-1.4%	-67.6*	1.9%[57.1 µM]	3.8%[57.1 µM]
COc1ccc(C(=O)n2nc(-c3ccco3)nc2NCc2cccs2)cc1	.	.	.	.	22.4µM*	-0.8%
O=C(Nc1ccccc1)c1nc(S(=O)(=O)Cc2ccccc2F)ncc1Cl	.	.	.	.	?	9.2%
CC(C)(C)n1ncc2c(=O)n(Cc3cc(Cl)ccc3Cl)cnc21	.	.	.	.	3.3%	-3.4%
SMILES	Six1-Eya2 inh	Eya2 inh	GALK inhibitor	CtBP-E1A inh	TrxR1 inh	TrxR1 substrate
CCOC(=O)C(NC(=O)CCl)(Nc1sc(C)c(CC)c1C#N)C(F)(F)F (stereo not given)	12.8	4.1%	1.6%	-2.4	56.2µM*	-5.8%
COc1cccc2cc(-c3nnc(Nc4ccccc4C)s3)c(=O)oc12	.	.	.	.	18.9%[57.1 µM]	0.5%[57.1 µM]
CCc1ccc(NC(=O)CSc2nnc3[nH]c(=O)cc(-c4ccccc4)n23)cc1	.	.	.	.	5.6%[57.1 µM]	5.8%[57.1 µM]
O=C(Oc1ccc(C(=S)N2CCOCC2)cc1)c1ccccc1	?	3.6%	3.1%	-15.7	2.4%	-6.1%
CCOC(=O)C(=O)N1CCC(Cc2ccccc2)CC1	3.5	0.3%	1.3%	-20.2	30.6%[57.1 µM]	5.1%[57.1 µM]
COC(CN(C(=O)CCl)C(C(=O)NC1CCCCC1)c1ccc(Cl)cc1)OC (stereo not given)	3.6	-0.1%	1.1%	6.0	35.5µM*	-10.3%
N#Cc1c(C(F)(F)F)cc(-c2cccs2)nc1SCc1ccc(Cl)nc1	1.7	-0.9%	-1.8%	18.7	50.1µM*	148.8%
CCOc1ccc(NC(=O)CSc2nc(=O)[nH]c3c2CCC3)cc1	.	.	.	.	17.3%[57.1 µM]	0.0%[57.1 µM]
COc1ccc2cc(C(=O)N3CCN(Cc4ccc5c(c4)OCO5)CC3)[nH]c2c1	16.4	-1.2%	-9.2%	-97.3*	5.6%	3.9%
